# According to PubChem BioAssay (NCATS):
# Records with an inconclusive call do not appear. Calls of active or inactive are those of the source. Calls come from the whole dose curve; as a rule, active = well fitted curve in the direction sought with a large enough effect; inconclusive = small, poorly fitted or top-dose-only effect, or another doubt; inactive = no such curve, though single readings can be large; an effect the other way counts as inactive or inconclusive.
# Biological target: Aldehyde dehydrogenase, mitochondrial (Homo sapiens) (UniProt P05091)
# Assay: qHTS for Inhibitors of the Aldehyde Dehydrogenase Family (ALDH2) Primary screen (AID 2061308);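 note: plate controls were vehicle for no effect and reference inhibitor for full effect; nearly all actives have a fitted effect of over 55% in size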
# Conditions: ALDH2 enzyme inhibition qHTS, 1536-well; series mostly up to 56 µM; activity change, negative = inhibition: at the top concentration
row,SMILES,"activity change, negative = inhibition"
1,CCOc1ccc(CCNC(=O)c2cc3cccnc3n2Cc2cccc(C)c2)cc1OCC,-0.752% (inactive)
2,Cc1nnc2n1-c1sc(CCc3ccc(CC(C)C)cc3)cc1C(c1ccccc1Cl)=NC2C (stereo not drawn),3.24% (inactive)
3,Cc1cccc(NC(=O)N[C@H]2CN(C)c3ccccc3C(c3ccccc3)=N2)c1,-2.12% (inactive)
4,C/C=C(\C)C(=O)O[C@@H]1[C@@H](C)[C@]2(O)C3C=C(C)C(=O)[C@@]3(O)CC(CO)=C[C@H]2C2C(C)(C)[C@@]21OC(=O)C(C)CC (stereo partly drawn),1.01% [at 28 µM] (inactive)
5,CC(=O)O[C@H]1C[C@]2(O)[C@@H]3CC[C@@H]4C[C@@H](O)CC[C@]4(C)[C@H]3CC[C@]2(C)[C@H]1c1ccc(=O)oc1,0.264% (inactive)
6,N#Cc1ccc(NC(=O)Nc2nnc(-c3ccncc3)s2)cc1C(F)(F)F,0.915% (inactive)
7,C[C@]12CC[C@@H](O[C@@H]3O[C@H](CO)[C@@H](O)[C@H](O)[C@H]3O)C[C@@]1(O)CCC1C2CC[C@]2(C)[C@@H](C3=CC(=O)OC3)CC[C@]12O (stereo partly drawn),16.3% [at 28 µM] (inactive)
8,CC1=C(C(=O)Nc2nncs2)C(c2nn(C)cc2Cl)N=C(Nc2nc3ccccc3o2)N1 (stereo not drawn),-1.14% (inactive)

# Biological target: Retinaldehyde dehydrogenase 3 (Homo sapiens) (UniProt P47895)
# Assay: qHTS for Inhibitors of the Aldehyde Dehydrogenase Family (ALDH1A3) Primary screen (AID 2061315);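 note: plate controls were DMSO vehicle for no effect and reference inhibitor for full effect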
# Conditions: ALDH inhibition qHTS; series mostly up to 56 µM; activity change, negative = inhibition: at the top concentration
row,SMILES,"activity change, negative = inhibition"
1,C[C@@H](CN1CCC(n2c(=O)[nH]c3cc(Br)ccc32)CC1)NC(=O)[C@@H]1C[C@H]1c1ccccc1,-19.2% (inactive)
2,Cc1ccccc1C(C(=O)NC1CCCCC1)N(C(=O)Cn1ccnc1C)c1cccc(F)c1 (stereo not drawn),7.91% (inactive)
3,C[C@]12CC[C@H](O)C[C@H]1CC[C@@H]1[C@@H]2[C@H](O)C[C@]2(C)[C@@H](c3ccc(=O)oc3)CC[C@]12O,-3.76% (inactive)
4,CC(C)[C@H]1OC(=O)[C@H](Cc2ccccc2)N(C)C(=O)[C@@H](C(C)C)OC(=O)[C@H](Cc2ccccc2)N(C)C(=O)[C@@H](C(C)C)OC(=O)[C@H](Cc2ccccc2)N(C)C1=O,17.8% [at 16.9 µM] (inactive)
5,CCOc1ccc(CCNC(=O)c2cc3sccc3n2Cc2ccc(F)cc2F)cc1OCC,0.0092% (inactive)
6,CC(=O)OC[C@]12C[C@H](OC(=O)CC(C)C)C(C)=C[C@H]1O[C@@H]1[C@H](O)[C@@H](O)[C@@]2(C)[C@]12CO2,6.21% [at 28 µM] (inactive)
7,CCOc1ccc(CCNC(=O)c2ccc(C(=O)c3ccccc3)cc2)cc1OCC,-7.69% (inactive)
8,C[C@H]1C/C=C/[C@H]2[C@@H]3O[C@]3(C)[C@@H](C)[C@H]3[C@H](Cc4ccccc4)NC(=O)[C@]32OC(=O)O/C=C/[C@@](C)(O)C1=O,-8.42% [at 28 µM] (inactive)
9,CCCCCOc1cc2c(cc1-c1cc(/C=C/C(=O)O)ccc1O)C(C)(C)CCC2(C)C,0.465% (inactive)
10,CCN1C[C@]2(COC)[C@H](O)C[C@H](OC)[C@]34[C@@H]5C[C@]6(O)[C@H](OC(=O)c7ccccc7)[C@@H]5[C@@](O)([C@H]([C@H](OC)[C@H]23)[C@@H]14)[C@@H](O)[C@@H]6OC,7% (inactive)
11,C/C=C(\C)C(=O)OC1C2C3(C)CCC(OC4CC(OC)C(OC5OC(C)C(O)C(OC)C5O)C(C)O4)CC3CCC23OC32CCC(C(C)=O)C2(C)C1OC(=O)/C(C)=C/C (stereo not drawn),0.591% [at 16.9 µM] (inactive)
12,Cc1cccc2nc(NC3=NC(c4[nH]ncc4Cl)C4=C(CCCC4=O)N3)oc12 (stereo not drawn),0.578% (inactive)
13,S=P(c1ccccc1)(c1ccccc1)c1c[nH]c2ccccc12,4.6% (inactive)
14,CC[C@H]1C2CC3[C@@H]4N(C)c5ccccc5[C@]45C[C@@H]([C@H]2[C@H]5O)N3[C@@H]1O,-2.25% (inactive)
15,CCOc1ccc(CCNC(=O)c2ccccc2)cc1OCC,-4.63% (inactive)
16,COC(=O)C12C(=O)C(C)(O)C(=O)C1(C)C(C)=CC1C34CCC(OC3=O)C(C)(C)C4CCC12C (stereo not drawn),2.58% [at 28 µM] (inactive)
17,O=S(=O)(Nc1ccccc1)c1ccc(NCc2ccc(Br)cc2O)cc1,-5.54% (inactive)
18,C=C1[C@@H](O)[C@]2(O)OC[C@]34C2[C@]2(C)C(C[C@H]3OC(=O)[C@H](O)[C@@]14O)C(C)=CC(=O)[C@H]2O (stereo partly drawn),2.29% [at 28 µM] (inactive)
19,CO[C@@H]1[C@H](O)[C@@H](O[C@@H]2C[C@H]3CC[C@@H]4C(CC[C@]5(C)[C@@H](C6=CC(=O)OC6)CC[C@]45O)[C@@]3(C)[C@H](O)C2)O[C@H](C)[C@@H]1O[C@@H]1O[C@H](CO)[C@@H](O)[C@H](O)[C@H]1O (stereo partly drawn),-17.6% [at 16.9 µM] (inactive)
20,N#Cc1ccc(NC(=O)Nc2nnc(-c3ccncc3)s2)cc1Cl,6.71% (inactive)

row,SMILES,"activity change, negative = inhibition"
1,OC(CNc1ccccc1)Cn1c2ccc(Br)cc2c2cc(Br)ccc21 (stereo not drawn),0.101% (inactive)
2,CN1CCc2cc3c(cc2[C@H]1[C@@H]1OC(=O)c2c1ccc1c2OCO1)OCO3,2.49% (inactive)
3,CC(C)C(=O)O[C@H]1[C@@H]2[C@H](C)C(=O)O[C@@H]2C[C@@H](C)[C@@H]2C=CC(=O)[C@]21C,-0.893% (inactive)
4,CCOc1ccc(CCNC(=O)c2ccc(Oc3ccccc3)cc2)cc1OCC,-9.62% (inactive)
5,CC(=O)OC1CC(O)C2(C)C(CC(OC(C)=O)C3(C)C2CCC2(C)C(c4ccoc4)C(=O)C4OC423)C1(C)C (stereo not drawn),4.14% [at 28 µM] (inactive)
6,CC(C)CCn1c(CN2CCN(C(=O)C3CC3)CC2)nc2c1c(=O)n(C)c(=O)n2C,-9.09% (inactive)
7,CO[C@H]1[C@@H](O)[C@@H](C)O[C@@H](O[C@@H]2C=C3C(OC(C)=O)CC4(O)C(CC[C@]5(C)[C@@H](C6=CC(=O)OC6)CC[C@]45O)[C@@]3(C)CC2)[C@@H]1O (stereo partly drawn),4.9% [at 16.9 µM] (inactive)
8,CCC(C)(O)C1(C(=O)O)COC(=O)C1 (stereo not drawn),0.608% [at 81.8 µM] (inactive)
9,COC(=O)CC1CC2(C(=O)c3c(O)cccc3C2(O)C(=O)OC)C(C)O1 (stereo not drawn),-17.3% (inactive)
10,COC1CC(O[C@H]2CC[C@@]3(C)C(CCC4C3CC[C@]3(C)[C@@H](C5=CC(=O)OC5)CC[C@]43O)C2)OC(C)C1O (stereo partly drawn),11.3% [at 28 µM] (inactive)
11,COc1cccc(CNc2ccc(C(=O)Nc3nccs3)cc2)c1O,6.34% (inactive)
12,CO[C@@H]1C[C@H](O[C@H]2CC[C@@]3(C)C(CCC4C3CC[C@]3(C)[C@@H](C5=CC(=O)OC5)[C@@H](OC(C)=O)CC43O)C2)O[C@H](C)[C@@H]1O[C@H]1O[C@H](CO[C@@H]2O[C@H](CO)[C@@H](O)[C@H](O)[C@H]2O)[C@@H](O)[C@H](O)[C@H]1O (stereo partly drawn),-13.4% [at 16.9 µM] (inactive)
13,CCOc1ccc(CCNC(=O)c2cc3cccnc3n2Cc2cccc(C)c2)cc1OCC,-0.969% (inactive)
14,Cc1nnc2n1-c1sc(CCc3ccc(CC(C)C)cc3)cc1C(c1ccccc1Cl)=NC2C (stereo not drawn),37.5% (inactive)
15,Cc1cccc(NC(=O)N[C@H]2CN(C)c3ccccc3C(c3ccccc3)=N2)c1,5.18% (inactive)
16,C/C=C(\C)C(=O)O[C@@H]1[C@@H](C)[C@]2(O)C3C=C(C)C(=O)[C@@]3(O)CC(CO)=C[C@H]2C2C(C)(C)[C@@]21OC(=O)C(C)CC (stereo partly drawn),16.3% [at 28 µM] (inactive)
17,CC(=O)O[C@H]1C[C@]2(O)[C@@H]3CC[C@@H]4C[C@@H](O)CC[C@]4(C)[C@H]3CC[C@]2(C)[C@H]1c1ccc(=O)oc1,0% (inactive)
18,N#Cc1ccc(NC(=O)Nc2nnc(-c3ccncc3)s2)cc1C(F)(F)F,5.73% (inactive)
19,C[C@]12CC[C@@H](O[C@@H]3O[C@H](CO)[C@@H](O)[C@H](O)[C@H]3O)C[C@@]1(O)CCC1C2CC[C@]2(C)[C@@H](C3=CC(=O)OC3)CC[C@]12O (stereo partly drawn),-26.5% [at 28 µM] (inactive)
20,CC1=C(C(=O)Nc2nncs2)C(c2nn(C)cc2Cl)N=C(Nc2nc3ccccc3o2)N1 (stereo not drawn),21.1% (inactive)
